In the library only some 1.2% were active in any assay of this set; here they are far more common.
GC-A act: GC-A stimulated cGMP production enhancers – HEK293 GC-A cells, cGMP TR-FRET, EC30 ANP, primary screen | Atrial natriuretic peptide receptor 1 (Homo sapiens), P16066 | activation, % at 10 µM | actives 0.14% (n = 370,000) | 0% at EC30 ANP, 100% saturating ANP; in the data active = activation above about 40%
TLR9-MyD88 block: inhibitors of TLR9-MyD88 association in cells, primary screen, cell-based, CHO, BLA complementation, fluorescence. AID 504734, 2011. actives 0.21% (n = 340,000). inhibition, % at 4.98 µM. CCF4 FRET ratio;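 active = inhibition above the mean over all tested compounds plus 3 SD, cut at about 21% in these data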;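 note: 0% = DMSO only wells and 100% = clavulanate BLA inhibitor control wells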
Neddylation inh: inhibitors of cullin neddylation, primary screen, biochemical, TR-FRET, uHTS, NAE and Ubc12. actives 0.58% (n = 360,000). NEDD8-conjugating enzyme Ubc12 (Homo sapiens) + NEDD8-activating enzyme E1 regulatory …. inhibition, % at 25 µM; in the data active = inhibition above about 36%
NOD2-RIPK2 inh: NOD2-RIPK2 binding disruptors in cells, primary screen, fluorescence, CHO cells, BLA complementation; Receptor-interacting serine/threonine-protein kinase 2 (Homo sapiens), O43353; CCF4 ratio; inhibition, % at 4.98 µM; actives 0.38% (n = 360,000); AID 624267, 2012; in the data active = inhibition above about 21%;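 note: 0% = vehicle only and 100% = reference blocker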
TLR4 MyD88 comp: inhibitors of TLR4-MyD88 association in cells, primary screen, cell-based, HeLa CL3-4, BLA complementation, FRET ratio; HeLa CL3-4 TLR4/MyD88 BLA complementation; inhibition, % at 8.4 µM; actives 0.18% (n = 200,000); AID 861, 2007; in the data active = inhibition above about 25%;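 note: 0% = vehicle and 100% = reference inhibitor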
NPR2 activator: human GC-B receptor activators, primary screen, HEK293 GC-B cells, cGMP TR-FRET, EC30 CNP | activation, % at 10 µM | 0% at EC30 CNP, 100% saturating CNP | AID 1920062, 2024 | Atrial natriuretic peptide receptor 2 (Homo sapiens), P20594 | actives 0.11% (n = 370,000);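 active = activation at 10 µM reaching about 35% in either raw or pattern-adjusted values, limit read from the data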
Target sequence (P20594 whole entry, looked up): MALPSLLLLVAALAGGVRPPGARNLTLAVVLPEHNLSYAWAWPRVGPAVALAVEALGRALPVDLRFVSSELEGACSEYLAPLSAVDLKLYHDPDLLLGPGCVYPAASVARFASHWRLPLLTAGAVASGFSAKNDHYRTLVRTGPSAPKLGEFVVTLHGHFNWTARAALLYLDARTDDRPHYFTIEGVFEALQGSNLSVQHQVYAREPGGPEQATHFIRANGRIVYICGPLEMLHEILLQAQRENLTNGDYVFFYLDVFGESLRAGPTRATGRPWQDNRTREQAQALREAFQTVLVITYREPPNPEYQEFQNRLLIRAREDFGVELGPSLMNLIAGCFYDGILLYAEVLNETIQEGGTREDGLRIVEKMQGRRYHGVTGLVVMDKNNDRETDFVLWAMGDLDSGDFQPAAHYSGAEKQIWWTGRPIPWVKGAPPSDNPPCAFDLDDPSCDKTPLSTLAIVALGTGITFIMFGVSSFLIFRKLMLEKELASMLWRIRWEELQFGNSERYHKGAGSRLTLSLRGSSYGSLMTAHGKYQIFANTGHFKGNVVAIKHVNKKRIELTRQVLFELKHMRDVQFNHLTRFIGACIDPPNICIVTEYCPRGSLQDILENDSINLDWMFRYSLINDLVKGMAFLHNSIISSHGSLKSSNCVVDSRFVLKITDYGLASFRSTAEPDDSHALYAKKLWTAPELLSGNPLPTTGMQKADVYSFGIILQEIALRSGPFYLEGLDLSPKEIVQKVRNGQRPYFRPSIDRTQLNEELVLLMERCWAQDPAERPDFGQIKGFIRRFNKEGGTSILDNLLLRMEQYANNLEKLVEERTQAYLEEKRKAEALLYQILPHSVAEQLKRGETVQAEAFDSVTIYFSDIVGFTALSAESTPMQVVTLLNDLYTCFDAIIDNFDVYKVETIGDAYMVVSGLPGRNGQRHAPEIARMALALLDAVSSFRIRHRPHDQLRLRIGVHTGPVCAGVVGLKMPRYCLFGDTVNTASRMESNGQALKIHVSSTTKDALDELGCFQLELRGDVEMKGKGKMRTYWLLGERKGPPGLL
NOD2 RIPK2 conf: NOD2-RIPK2 binding disruptors, retest, confirmation, fluorescence, CHO cells, BLA complementation, triplicate; CCF4 FRET; inhibition, % at 4.98 µM; shares compounds with NOD2-RIPK2 inh; actives 70% (n = 1,200);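 active = mean inhibition across replicates above a set limit taken from the earlier primary screen, cut at about 21% in these data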;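 note: 0% = DMSO-only wells and the high end = clavulanate BLA-blocked wells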
NOD2 BLA counter: hits BLA reporter in NOD2-RIPK2 inhibitor counterscreen | shares compounds with NOD2-RIPK2 inh | actives 57% (n = 1,200) | CHO BLA reporter, CCF4 FRET ratio | inhibition, % at 4.98 µM;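 active = mean inhibition above the low-control mean inhibition plus three low-control SD, cut at about 11% in these data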;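 note: 0% = DMSO only wells and 100% = clavulanate high control wells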
* marks the source's active call; other numbers are inactive results; nt = no result shown.

SMILES	GC-A act	TLR9-MyD88 block	Neddylation inh	NOD2-RIPK2 inh	TLR4 MyD88 comp	NPR2 activator	NOD2 RIPK2 conf	NOD2 BLA counter
COc1ccccc1C(=O)n1ccc2ccc(-c3ccc4ccn(Cc5ccccc5)c4c3)cc21	1	nt	nt	nt	nt	2	nt	nt
Cc1ccc(C)n1-c1ccccc1N	nt	nt	nt	nt	-10	nt	nt	nt
CSc1ccc(CN2C(=O)C(C)ON=C2c2ccccc2F)cc1 (configuration not stated)	-12	nt	-3	-12	nt	-5	nt	nt
O=C1CCC(=O)N1c1nc2n(n1)C(c1ccccc1)C=C(c1ccc(Br)cc1)N2 (configuration not stated)	3	14	nt	39*	10	-2	16	12*
CCCCNS(=O)(=O)/C=C/c1ccc(F)cc1CNC(=O)OC(C)(C)C	-1	nt	nt	nt	nt	0	nt	nt
Cc1ccc(NC(=O)C(OC(=O)c2ccc(O)cc2)c2ccccc2)cc1Cl (configuration not stated)	0	-6	-4	35*	-15	7	-10	-3
COC(=O)CSc1nc2ccc(N)cc2s1	-3	4	11	0	11	-5	nt	nt
Cc1cc(=O)oc2cc(NC(=O)Cc3ccccc3)ccc12	-7	-2	38	-3	nt	-6	nt	nt
CCSC1=C(C#N)C(c2ccc3c(c2)OCO3)C2=C(CCCC2=O)N1 (configuration not stated)	4	4	4	2	-6	7	nt	nt
O=c1oc(-c2ccccc2)cc(Cl)c1Cl	16	-2	12	60*	nt	9	57*	1
CCCOc1ccc(F)cc1-c1cc(C(=O)Nc2ccc(OC)cc2OC)[nH]n1	11	nt	19	-19	nt	1	nt	nt
O=[N+]([O-])c1ccccc1S(=O)(=O)N/C(=N/S(=O)(=O)c1ccccc1)c1ccccc1	1	-8	-11	-6	nt	-2	nt	nt
O=c1c2ccccc2[nH]n1[C@@H](Cc1ccccc1)Cn1cc(-c2ccc(-c3ccccc3)cc2)nn1	2	nt	nt	nt	nt	-2	nt	nt
COc1cccc(C2=CC(c3cccs3)n3nnnc3N2)c1 (configuration not stated)	5	-3	3	9	-7	0	nt	nt
Cc1ccc2nc(N(CCCN(C)C)C(=O)c3ccc(S(=O)(=O)N4CCc5ccccc5C4)cc3)sc2c1	-7	0	11	8	nt	-2	nt	nt
COc1ccc(-c2cc(-c3nc4ccccn4c3NCc3ccccc3)ccc2OC)cc1	3	-5	nt	29*	nt	-9	21	6
N#Cc1nc(-c2ccccc2)oc1N1CCCCC1	-4	-12	nt	-4	0	-7	nt	nt
CCC(C)Sc1cccc(-c2nc3cnccn3c2NC2CCCCC2)c1 (configuration not stated)	15	22*	nt	34*	nt	7	28*	42*
CC(Sc1ccc(S(=O)(=O)N2CCOCC2)cc1[N+](=O)[O-])C(=O)O (configuration not stated)	3	-12	-20	37*	-1	-2	-2	-5
O=[N+]([O-])c1ccc(S(=O)(=O)c2ccccc2)nc1	17	3	-8	78*	nt	-1	54*	13*
Cc1cccc(C)c1NC(=O)C(CCc1ccccc1)n1c(=O)c(-c2cc3ccccc3[nH]2)nc2ccccc21 (configuration not stated)	2	nt	nt	45*	nt	4	41*	67*
O=C1C(O)=CC(=C(c2ccccc2)c2ccccc2)c2ccccc21	-10	9	-16	34*	nt	4	1	-3
